The text below walks through data of PubChem BioAssay (NCATS).

The source made the active and inactive calls. A call without a number means that no potency is given here. Calls come from the whole dose curve; as a rule, active = well fitted inhibition curve with a large enough effect; inconclusive = small, poorly fitted or top-dose-only effect; inactive = no such curve, though single readings can be large or run the other way.

This assay in a line: qHTS assay for measurement of the activity of small molecule inhibitors on Zika virus induced Caspase-3 activity in human astrocytoma cells (AID 1224859). To be noted: SNB-19 ZIKV-induced caspase-3/7, luminescence, 6 h; series mostly up to 45.7 µM. The source says: National Center for Advancing Translational Sciences [NCATS]
Johns Hopkins University School of Medicine
Increase in the Caspase-3 activity indicates an activation of apoptosis cell death pathway caused by Zika virus infection in certain types of neuronal cells including human neural progenitor cells (hNPCs), astrocytes, and astrocytoma cell line (SNB-19). This cell-based caspase-3 activity assay measures the increased caspase-3 activity in the astrocytoma cell line (SNB-19) after a 6-hour Zika virus infection with a luminescence readout. A decrease in the luminescence signal in this assay by small molecule treatment indicates an inhibitory effect of that small molecule on the Zika virus induced caspase-3 activity that may correlate with its effect on reduction of Zika virus caused cell death.
The medium for SNB-19 cells is composed of RPMI 1640 (ATCC, Cat.# 30-2001), 10% fetal bovine serum (FBS) (GE healthcare Life Sciences, Cat.# SH30071.03), and 1% Pen/Strep (Gibco, Cat.# 15140-122). A Caspase-Glo 3/7 assay kit (catalog number G8092; Promega, Madison, WI) was used to detect caspase-3 activity induced by Zika virus infection in human cells. The reagent mixture was reconstituted as described in the protocol from the manufacturer. Polystyrene tissue culture treated and PDL coated white plates were obtained from Greiner Bio-One (Monroe, NC). Cells were seeded in 384- or 1536-well assay plates and cultured at 37 C with 5% CO2 for 16 to 20 hours. The typical cell seeding density in the 1536-well plate assay is 250 cells/well in 3ul medium for SNB-19 cells in tissue culture treated plates. Compounds were added to cells and incubated for one hour before addition of ZIKV solution to cells (2 FFU/cell). After incubation at 37 C with 5% CO2 for 6 hours, the reagent mixture of Caspase-Glo 3/7 assay kit was added to each well, followed by incubation at room temperature for 30 minutes. The luminescence intensity of the assay plates was measured using a ViewLux plate reader (PerkinElmer). Data were normalized by using the cell-containing wells without ZIKV as a negative control (0% induction of caspase 3/7 activity) and wells containing ZIKV infected cells (Caspase-3 activity induced) as a positive control (100% induction of caspase 3 activity). The percentage inhibitions of the increased Caspase-3 activity by small molecule inhibitors were then calculated.
A general note: In qHTS, concentration-response curves come from the screen itself.
`CN(N=O)C(=O)N[C@H]1C(O)OC(CO)[C@@H](O)[C@H]1O` (stereo not given in full): the Potency result is “inactive”. On the same count and under the same terms, for `COc1cc(OC)c(NC(=O)Nc2cc(C)on2)cc1Cl` the value was “inactive”; for `CC(C=CC=C(C)C=CC1=C(C)CCCC1(C)C)=CC=CC=C(C)C=CC=C(C)C=CC1=C(C)CCCC1(C)C`, “inactive”.

Regarding `N#CC(=C(O)c1ccc(Cl)cc1Cl)c1nc2cc(Cl)ccc2c(=O)[nH]1`, the Potency entry is “inactive”. Regarding `CN(C)c1ccc2cc(C(=O)N[C@@H](CCCN=C(N)CCl)C(=O)NCc3ccccc3)ccc2c1`, the Potency entry is “inactive”. Still for that read-out and setting: in the case of `C[C@H](NC(=O)Cc1cc(F)cc(F)c1)C(=O)N[C@H](C(=O)OC(C)(C)C)c1ccccc1` it was “inactive”; in that of `CC(C)[C@H](CO)Nc1nc(Nc2cccc(Cl)c2)c2ncn(C(C)C)c2n1`, “inactive”; in that of `CCn1c(=O)c2c(nc(C=Cc3ccc(OC)c(OC)c3)n2C)n(CC)c1=O`, “inactive”.

Take `Cn1cc(C[C@@H](N)C(=O)O)c2ccccc21`: the Potency entry is “inactive”.

In the case of `O=C(Nc1ccc(Oc2ccnc3[nH]ccc23)c(F)c1)c1cccn(-c2ccc(F)cc2)c1=O`, the Potency entry was “inactive”. As to `COc1ccc2c(c1OC)C(=O)OC2[C@H]1c2c(cc3c(c2OC)OCO3)CCN1C` (stereo not given in full), the Potency result was “inactive”. The same measure, in the same setting: for `COc1cc(OC)c(C=CS(=O)(=O)Cc2ccc(OC)c(NCC(=O)O)c2)c(OC)c1` the value was “inactive”; for `OCCNC1CCCc2c1[nH]c1ccc(-c3ccccc3)cc21` (stereo not given), “inactive”.

In the case of `CC(=O)[C@]1(O)Cc2c(O)c3c(c(O)c2[C@@H](O[C@H]2C[C@H](N)[C@@H](O)[C@H](C)O2)C1)C(=O)c1ccccc1C3=O`, the Potency result is “inactive”. On to `CN1CCc2c(c3ccccc3n2Cc2ccc(C(=O)NO)cc2)C1`, for which the Potency entry is “inactive”. On to `CN(C)c1ccc(C(=O)NCCCCCCC(=O)NO)cc1`, for which the Potency result was “inactive”. In the case of `COC(=O)C=CC(=O)OC`, the Potency result is “inactive”.

As to `CC(C)n1cnc2c(NCCc3ccc(O)cc3)nc(-c3csc4ccccc34)nc21`, the Potency entry was “inactive”. Regarding `CCC(C=C[C@@H]1OC(=O)C=C[C@H]1C)=C[C@H](C)CC=CC(C)=C[C@@H](C)C(=O)[C@@H](C)[C@H](O)[C@@H](C)CC(C)=CC(=O)O`, the activity change, negative = inhibition was 5.61% [at 1.73 µM] (inactive).

Take `N#CC(=C(N)Sc1ccc(N)cc1)c1ccccc1C(F)(F)F`: the Potency result was “inactive”. Same read-out and setting: for `C=CC(=O)N1CCc2ccc(-n3c(=O)ccc4cnc5ccc(-c6cnn(C)c6)cc5c43)cc21` the value was “inactive”. For the compound `CCOc1cc2ncc(C#N)c(Nc3ccc(OCc4ccccn4)c(Cl)c3)c2cc1NC(=O)C=CCN(C)C`, the Potency result is “inactive”. Still for that read-out and setting: in the case of `O=C(O)C(=O)Nc1cccc(C2=NN=N[N]2)c1` it was “inactive”; in that of `CC(C)c1cc(C(C)C)c(CC(=O)NS(=O)(=O)Oc2c(C(C)C)cccc2C(C)C)c(C(C)C)c1`, “inactive”; in that of `CC(=O)OCC(=O)[C@@]12N=C(C)O[C@H]1C[C@H]1[C@@H]3CCC4=CC(=O)C=C[C@]4(C)[C@@H]3[C@@H](O)C[C@@]12C`, “inactive”. Same read-out and setting: in the case of `COc1cccc2c1C(=O)c1c(O)c3c(c(O)c1C2=O)C[C@@](O)(C(=O)CO)C[C@@H]3O[C@H]1C[C@H](N)[C@@H](O)[C@H](C)O1` it was “inactive”; in that of `Cc1ccccc1C(=O)Nc1ccc(C(=O)N2CCCC(O)c3cc(Cl)ccc32)c(C)c1` (stereo not given), “inactive”. In the case of `N=c1ccn2c(n1)O[C@H]1[C@@H](O)[C@@H](CO)O[C@H]12`, the Potency result is “inactive”. The same measure, in the same setting: in the case of `Nc1cccc2c1C(=O)N(C1CCC(=O)NC1=O)C2=O` (stereo not given) it was “inactive”; in that of `c1cc(N[C@@H]2CCNC2)nc(-c2cnc3ccc(-c4cn[nH]c4)cn23)c1`, “inactive”; in that of `Nc1nc(=O)n([C@H]2C[C@H](O)[C@@H](CO)O2)cc1F`, “inactive”. Same read-out and setting: for `N[C@H]1CN(c2c(F)cc3c(=O)c(C(=O)O)cn(C4C[C@@H]4F)c3c2Cl)CC12CC2` (stereo not given in full) the value was “inactive”. On to `c1cncc(CN2CCC(n3ncc4c(N5CCOCC5)nc(-c5ccc6[nH]ccc6c5)nc43)CC2)c1`, for which the Potency result was “inactive”. Turning to `C=CCNC1=C2C[C@@H](C)C[C@H](OC)[C@@H](O)[C@@H](C)C=C(C)[C@H](OC(N)=O)[C@@H](OC)C=CC=C(C)C(=O)NC(=CC1=O)C2=O`, the Potency entry is “inactive”.

Regarding `C[C@H](NCc1ccc(OCc2cccc(F)c2)cc1)C(N)=O`, the Potency result is “inactive”. On the same count and under the same terms, in the case of `COc1cc(C(=O)NC2CCN(C)CC2)ccc1Nc1ncc2c(n1)N(C1CCCC1)CCC(=O)N2C(C)C` it was “inactive”. In the case of `COc1cc(C)c(Sc2cnc(NC(=O)c3ccc(CNC(C)C(C)(C)C)cc3)s2)cc1C(=O)N1CCN(C(C)=O)CC1` (stereo not given), the Potency entry was “inactive”. On the same count and under the same terms, in the case of `COc1cccc2c1C(=O)c1c(O)c3c(c(O)c1C2=O)C[C@@](O)(C(C)=O)C[C@H]3O[C@H]1C[C@H](N)[C@H](O)[C@H](C)O1` it was “inactive”; in that of `CN(C)CCN1C(=O)c2cccc3cc(N)cc(c23)C1=O`, “inactive”. Same read-out and setting: for `C[C@@H](Cc1cc2c(c(C(N)=O)c1)N(CCCO)CC2)NCCOc1ccccc1OCC(F)(F)F` the value was “inactive”.
